Experimental data reported in PubChem BioAssay.
Values joined by “and” are separate entries in the source; they are usually repeats but may differ in a detail not shown here. Equal values may be shown once. Active and inactive are the calls of the source. Rule as the data show it, unless noted: active = parasite load remaining mostly below about 12% (no sharp cut-off); inactive = mostly above about 10%.

Columns and labels:
[1] = liver-stage malaria parasite growth inhibition, primary screen, cell-based, HepG2, luciferase luminescence, HepG2 viability (AID 624349);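 also: 100% = mean of DMSO negative control wells on the same plate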; conditions: P. berghei liver stage in HepG2, luciferase luminescence, concentration not given here; parasite load remaining: stronger effect = lower value; viability: measured here: HepG2 viability without parasites
[2] = stimulators of nuclear beta-catenin in C2C12, primary screen, imaging, WNT3A-conditioned medium, mouse C2C12, NPC library (AID 1117326; in the data active = nuclear beta-catenin stimulation mostly above about 4.2%, no sharp cut-off; inactive = mostly below about 10%); conditions: stronger effect = higher value
[3] = stimulators of insulin release from INS-1E, primary screen, cell-based, 5 mM glucose, NPC library (AID 1117329;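 active = compound raises insulin release from rat beta cells at 5 mM glucose, no numeric limit stated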); conditions: rat INS-1E insulin secretion, at 10 µM, stronger effect = higher value
[4] = growth inhibition of GSK3B-pretreated HCT116 cells – cell-based, CellTiter-Glo, 0.2 to 20 µM (AID 1117336;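 active = compounds lowering colon cancer cell viability after pretreatment blocking the GSK3B kinase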); conditions: HCT116 viability after GSK3B inhibitor, at 20 µM, stronger effect = higher value
[5] = inhibition of endothelial tube formation, primary screen, imaging, VEGF stimulated, CD31 staining, tube area, NPC library (AID 1117340;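 active = compound that reduces growth-factor-driven endothelial tube area in a mixed cell culture, no cutoff stated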); conditions: VEGF-stimulated ADSC/ECFC co-culture, at 10 µM, stronger effect = higher value
[6] = glucagon-like peptide 1 release enhancers, primary assay, NCI-H716 cell line, NPC library (AID 1117341;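 active = compound raises GLP1 secretion from the human gut endocrine cells, with no numeric limit stated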); conditions: NCI-H716 cells, at 10 µM, stronger effect = higher value
[7] = HCT116 colon cancer cell growth inhibition, primary screen, CellTiter-Glo luminescence, NPC library (AID 1117342;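 active = compounds that lower survival of HCT116 colon cancer cells in the luminescence readout, no numeric limit stated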); conditions: at 20 µM (top of the series)
[8] = CellTiter-Glo luminescent readout of SW480 viability loss, NPC library primary (AID 1117343;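 active = compounds that lower viability of the colon cancer cells in the luminescence readout, with no numeric limit stated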); conditions: CellTiter-Glo luminescence; at 20 µM (top of the series)
[9] = decreased DLD-1 cellular survival, CellTiter-Glo luminescent readout, NPC compound collection, primary HTS (AID 1117346;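 active = compounds that lower survival of DLD-1 colon cancer cells in the luminescence readout, no cutoff given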); conditions: DLD-1 viability, CellTiter-Glo luminescence; at 20 µM (top of the series)
[10] = molecular target: 6-phosphogluconate dehydrogenase, decarboxylating (Homo sapiens) (UniProt P52209); assay: 6PGD enzyme inhibitors, primary screen, biochemical, human, recombinant enzyme, NADPH absorbance (AID 1159550;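 active = at least 20% inhibition of 6-phosphogluconate dehydrogenase activity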); conditions: recombinant 6PGD, NADPH absorbance 341 nm; at 10 µM; stronger effect = higher value
[11] = differential killing of epithelial or mesenchymal cells, primary screen, imaging, PC-3E GFP, TEM4-18 mCherry, co-culture (AID 1345086;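 active = compounds killing one labelled cell type while sparing the other, by normalised counts and ratio limits, not self-fluorescent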;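 as to all read-outs here: cells exposed to compound for 72 h before imaging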;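 as to red/green cell ratio (normalised): normalised mesenchymal count divided by normalised epithelial count so high means epithelial killing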); conditions: imaging cell counts, at 1 µM; for red/green cell ratio (normalised): actives lie on both sides
[12] = system: Aerobactin synthetase IucA (Klebsiella pneumoniae hvKP1); assay: Biochemical IucA enzyme inhibition primary screen of the Spectrum library (AID 1346200; call rule not given here;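 also: 100% = wells without compound and 0% = wells lacking enzyme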); conditions: malachite green pyrophosphate, A620, at 8 µM, stronger effect = lower value
[13] = molecular target: NAD(+) hydrolase SARM1 (Homo sapiens) (UniProt Q6SZW1); assay: SARM1 TIR NADase inhibitors, cell lysate, NAD-Glo luminescence (AID 1508614;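 active = compound whose remaining NAD level is above about 45 nM, limit read from the data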;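 also: higher remaining NAD means stronger inhibition of SARM1 NADase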); conditions: SAM-TIR HEK293T lysate NADase, at 1 µM, stronger effect = higher value
[14] = molecular target: Mitogen-activated protein kinase 7 (Homo sapiens) (UniProt Q13164); assay: ERK5 transactivation activators in reporter cells, primary screen, cell-based, HTS (AID 1508626;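 active = luciferase signal above three times the same-plate solvent-only control wells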;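 also: luciferase driven by Gal4-ERK5 fusion binding five Gal4 sites before minimal TATA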); conditions: HeLa Gal4-ERK5 transactivation, 18 h, at 5 µM, stronger effect = higher value
[15] = hESC survival regulators, cell-based (AID 493140; call rule not given here;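 also: cells exposed to compounds for four days before counting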); conditions: human embryonic stem cell survival screen; stronger effect = higher value
[16] = sensitizers of A549 cells to miR-34 induction, primary screen, imaging, A549 dox-inducible miR-34, nuclei and caspase counts (AID 1347080;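 active = compounds whose cell count with miR-34 switched on is under 0.7 times the count with it off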); conditions: A549 miR-34 inducible, Hoechst nuclei count, 48 h
[17] = viability rescue of complex I mutant cybrids, primary screen, cell-based, galactose medium, ATP luminescence (AID 1645843;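 active = z-score of at least 1.8 in each of two replicates, scored against plate mean and spread of sample wells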;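 also: positive z means more ATP and so rescue of galactose-driven cybrid death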); conditions: complex I mutant cybrid cells, 72 h, stronger effect = higher value
[18] = survival rescue of mitochondrial mutant cells in low glucose, primary screen, MELAS cybrids, Rieske KO mouse fibroblasts, CellTiter-Glo (AID 1508586;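 active = mean z-score across replicates of 1.96 or higher in either the MELAS or the Rieske mutant cell line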;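 also: z relative to plate mean and SD of compound and empty wells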)
[19] = measured here: epithelial PC-3E GFP cell survival
[20] = measured here: mesenchymal TEM4-18 mCherry cell survival
[21] = measured here: relative caspase fold change +Dox/-Dox
[22] = measured here: total cells with miR-34 induction, stronger effect = lower value
[23] = measured here: total cells without miR-34 induction

6-phosphogluconate dehydrogenase, decarboxylating (Homo sapiens), sequence (P52209 whole entry, looked up): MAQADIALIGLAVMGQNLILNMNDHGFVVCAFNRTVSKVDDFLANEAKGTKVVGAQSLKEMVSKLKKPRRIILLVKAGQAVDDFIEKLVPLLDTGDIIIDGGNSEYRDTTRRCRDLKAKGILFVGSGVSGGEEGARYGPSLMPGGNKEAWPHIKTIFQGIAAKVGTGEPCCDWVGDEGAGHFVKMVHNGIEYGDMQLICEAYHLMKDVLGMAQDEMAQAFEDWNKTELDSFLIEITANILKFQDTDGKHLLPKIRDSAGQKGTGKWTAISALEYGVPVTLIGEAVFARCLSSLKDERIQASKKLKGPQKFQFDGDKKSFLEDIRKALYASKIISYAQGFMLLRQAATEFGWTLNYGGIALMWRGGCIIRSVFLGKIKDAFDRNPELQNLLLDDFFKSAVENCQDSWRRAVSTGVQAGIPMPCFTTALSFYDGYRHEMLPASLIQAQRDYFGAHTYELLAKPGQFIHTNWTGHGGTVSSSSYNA
NAD(+) hydrolase SARM1 (Homo sapiens), sequence (Q6SZW1 whole entry, looked up, the tested form may be a part): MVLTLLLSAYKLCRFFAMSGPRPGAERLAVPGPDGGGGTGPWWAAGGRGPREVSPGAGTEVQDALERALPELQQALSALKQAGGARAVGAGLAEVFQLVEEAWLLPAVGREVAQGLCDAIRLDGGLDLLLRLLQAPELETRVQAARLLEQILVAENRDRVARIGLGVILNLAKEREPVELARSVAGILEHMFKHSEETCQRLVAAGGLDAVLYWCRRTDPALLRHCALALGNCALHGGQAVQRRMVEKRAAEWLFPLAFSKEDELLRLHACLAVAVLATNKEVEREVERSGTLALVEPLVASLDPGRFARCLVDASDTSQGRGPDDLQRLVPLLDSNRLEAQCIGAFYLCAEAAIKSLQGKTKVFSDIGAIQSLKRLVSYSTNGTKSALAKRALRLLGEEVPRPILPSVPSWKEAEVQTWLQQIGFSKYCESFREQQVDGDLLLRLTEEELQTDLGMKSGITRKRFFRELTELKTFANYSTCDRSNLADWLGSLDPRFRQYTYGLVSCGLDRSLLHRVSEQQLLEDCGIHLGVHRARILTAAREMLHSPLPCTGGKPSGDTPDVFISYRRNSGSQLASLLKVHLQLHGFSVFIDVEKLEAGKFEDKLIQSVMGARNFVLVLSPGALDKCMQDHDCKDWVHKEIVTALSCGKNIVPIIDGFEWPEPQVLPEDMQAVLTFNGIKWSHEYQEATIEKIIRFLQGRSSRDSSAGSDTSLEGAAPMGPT
Mitogen-activated protein kinase 7 (Homo sapiens), sequence (Q13164 whole entry, looked up, the tested form may be a part): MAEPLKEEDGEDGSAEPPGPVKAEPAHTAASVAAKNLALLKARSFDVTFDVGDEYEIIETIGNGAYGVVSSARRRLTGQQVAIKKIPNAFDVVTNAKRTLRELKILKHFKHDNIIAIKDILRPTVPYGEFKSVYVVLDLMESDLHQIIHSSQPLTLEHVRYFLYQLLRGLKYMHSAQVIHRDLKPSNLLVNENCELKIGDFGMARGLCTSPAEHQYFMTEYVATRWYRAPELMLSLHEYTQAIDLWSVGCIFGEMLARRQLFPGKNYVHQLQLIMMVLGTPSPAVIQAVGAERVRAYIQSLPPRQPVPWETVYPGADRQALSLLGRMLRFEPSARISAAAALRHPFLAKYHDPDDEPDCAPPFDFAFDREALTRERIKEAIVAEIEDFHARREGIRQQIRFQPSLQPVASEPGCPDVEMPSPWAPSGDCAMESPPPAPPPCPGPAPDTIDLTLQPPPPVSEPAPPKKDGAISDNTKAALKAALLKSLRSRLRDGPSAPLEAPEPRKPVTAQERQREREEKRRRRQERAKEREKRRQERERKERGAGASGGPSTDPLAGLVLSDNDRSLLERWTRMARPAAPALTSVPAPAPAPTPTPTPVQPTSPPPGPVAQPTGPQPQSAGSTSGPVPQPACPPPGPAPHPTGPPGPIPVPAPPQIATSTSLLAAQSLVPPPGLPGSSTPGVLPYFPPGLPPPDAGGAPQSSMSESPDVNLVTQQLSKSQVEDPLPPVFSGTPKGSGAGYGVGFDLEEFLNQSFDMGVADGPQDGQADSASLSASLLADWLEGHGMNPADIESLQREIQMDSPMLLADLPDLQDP

**Q.** Which parasite load remaining [1] does the source give for CC[n+]1c(-c2ccccc2)c2cc(N)ccc2c2ccc(N)cc21 here?
**A.** 116% (inactive)

**Q.** And the viability [1]?
**A.** 83.5%

**Q.** What about the nuclear beta-catenin stimulation ([2]; at 10 µM) of the same molecule?
**A.** 17.6% (inactive)

**Q.** What about the nuclear beta-catenin stimulation ([2]; stimulation, at 2 µM) of the same molecule?
**A.** 1%

**Q.** And the insulin secretion stimulation [3]?
**A.** 2.1% (inactive)

**Q.** And the viability decrease [4]?
**A.** -24.6% (active)

**Q.** And the tube area decrease [5]?
**A.** 29.5% (inactive)

**Q.** And the GLP1 secretion stimulation [6]?
**A.** -2.8% (inactive)

**Q.** And the inhibition of viability [7]?
**A.** 79.1% (active)

**Q.** What about the viability decrease (inhibition) [8] of the same molecule?
**A.** 52.1% (active)

**Q.** And the viability decrease (inhibition) [9]?
**A.** 83.7% (active)

**Q.** What about the inhibition [10] of the same molecule?
**A.** 7.37% (inactive)

**Q.** What about the red/green cell ratio (normalised) [11] of the same molecule?
**A.** 2.8 (inactive)

**Q.** What about the normalised cell number [11, 19] of the same molecule?
**A.** 0.31

**Q.** And the normalised cell number [11, 20]?
**A.** 0.87

**Q.** And the activity remaining [12]?
**A.** 95.2% (inactive)

**Q.** What about the remaining NAD [13] of the same molecule?
**A.** 10 nM (inactive)

**Q.** And the luciferase signal [14]?
**A.** 104 AU (inactive)

**Q.** For COc1c2c(cc3c1OCO3)CCN(C)C2, which survival [15] is on record?
**A.** 4.08 (inactive)

**Q.** What about the parasite load remaining [1] of the same molecule?
**A.** 101% (inactive) and 78.2% (inactive)

**Q.** And the viability [1]?
**A.** 102% and 69.9%

**Q.** And the nuclear beta-catenin stimulation ([2]; at 10 µM)?
**A.** 0.2% (inactive)

**Q.** And the nuclear beta-catenin stimulation ([2]; stimulation, at 2 µM)?
**A.** 1.3%

**Q.** What about the insulin secretion stimulation [3] of the same molecule?
**A.** -1.1% (inactive)

**Q.** And the viability decrease [4]?
**A.** 5% (inactive)

**Q.** And the tube area decrease [5]?
**A.** 4.7% (inactive)

**Q.** What about the GLP1 secretion stimulation [6] of the same molecule?
**A.** -0.1% (inactive)

**Q.** What about the inhibition of viability [7] of the same molecule?
**A.** -4.7% (inactive)

**Q.** What about the viability decrease (inhibition) [8] of the same molecule?
**A.** 36.7% (inactive)

**Q.** And the viability decrease (inhibition) [9]?
**A.** 4.85% (inactive)

**Q.** And the inhibition [10]?
**A.** 1.73% (inactive)

**Q.** What about the activity remaining [12] of the same molecule?
**A.** 120% (inactive)

**Q.** And the fold change ([16]; stronger effect = lower value)?
**A.** 0.866 (inactive)

**Q.** And the fold change [16, 21]?
**A.** 1.09

**Q.** What about the cell count [16, 22] of the same molecule?
**A.** 9520

**Q.** And the cell count [16, 23]?
**A.** 11000

**Q.** With O=C1c2ccccc2C(=O)c2ccccc21 as the molecule, how does the parasite load remaining [1] read?
**A.** 115% (inactive)

**Q.** What about the viability [1] of the same molecule?
**A.** 67.1%

**Q.** What about the nuclear beta-catenin stimulation ([2]; at 10 µM) of the same molecule?
**A.** 1.3% (inactive)

**Q.** What about the nuclear beta-catenin stimulation ([2]; stimulation, at 2 µM) of the same molecule?
**A.** 0.4%

**Q.** What about the insulin secretion stimulation [3] of the same molecule?
**A.** -1.4% (inactive)

**Q.** And the viability decrease [4]?
**A.** 2.3% (inactive)

**Q.** And the tube area decrease [5]?
**A.** 6.7% (inactive)

**Q.** What about the GLP1 secretion stimulation [6] of the same molecule?
**A.** 1.9% (inactive)

**Q.** What about the inhibition of viability [7] of the same molecule?
**A.** -45% (inactive)

**Q.** And the viability decrease (inhibition) [8]?
**A.** 31.6% (inactive)

**Q.** And the viability decrease (inhibition) [9]?
**A.** 4.05% (inactive)

**Q.** What about the inhibition [10] of the same molecule?
**A.** -2.54% (inactive)

**Q.** And the red/green cell ratio (normalised) [11]?
**A.** 0.79 (inactive)

**Q.** And the normalised cell number [11, 19]?
**A.** 1.17

**Q.** What about the normalised cell number [11, 20] of the same molecule?
**A.** 0.92

**Q.** And the activity remaining [12]?
**A.** 119% (inactive)

**Q.** And the luciferase signal [14]?
**A.** 100 AU (inactive)

**Q.** Which parasite load remaining [1] does the source give for C[N+]1(CCC(C(N)=O)(c2ccccc2)c2ccccc2)CCCCC1 here?
**A.** 104% (inactive)

**Q.** What about the viability [1] of the same molecule?
**A.** 70.3%

**Q.** And the nuclear beta-catenin stimulation ([2]; at 10 µM)?
**A.** 0.3% (inactive)

**Q.** What about the nuclear beta-catenin stimulation ([2]; stimulation, at 2 µM) of the same molecule?
**A.** 0.3%

**Q.** And the insulin secretion stimulation [3]?
**A.** 0.55% (inactive)

**Q.** And the viability decrease [4]?
**A.** 13.5% (inactive)

**Q.** What about the tube area decrease [5] of the same molecule?
**A.** -8.4% (inactive)

**Q.** And the GLP1 secretion stimulation [6]?
**A.** 1.2% (inactive)

**Q.** And the inhibition of viability [7]?
**A.** -21.6% (inactive)

**Q.** And the viability decrease (inhibition) [8]?
**A.** -9.7% (inactive)

**Q.** What about the viability decrease (inhibition) [9] of the same molecule?
**A.** -24.2% (inactive)

**Q.** And the fold change ([16]; stronger effect = lower value)?
**A.** 0.846 (inactive)

**Q.** What about the fold change [16, 21] of the same molecule?
**A.** 2.2

**Q.** What about the cell count [16, 22] of the same molecule?
**A.** 8180

**Q.** What about the cell count [16, 23] of the same molecule?
**A.** 9670

**Q.** What about the z-score [17] of the same molecule?
**A.** 0.675 (inactive)

**Q.** Which nuclear beta-catenin stimulation ([2]; at 10 µM) does the source give for CNCC(=O)c1ccc(O)c(O)c1 here?
**A.** -2.8% (inactive)

**Q.** And the nuclear beta-catenin stimulation ([2]; stimulation, at 2 µM)?
**A.** -1.5%

**Q.** What about the insulin secretion stimulation [3] of the same molecule?
**A.** -0.7% (inactive)

**Q.** What about the viability decrease [4] of the same molecule?
**A.** 44.4% (inactive)

**Q.** What about the tube area decrease [5] of the same molecule?
**A.** -23.7% (inactive)

**Q.** And the GLP1 secretion stimulation [6]?
**A.** -4.7% (inactive)

**Q.** What about the inhibition of viability [7] of the same molecule?
**A.** 20.7% (inactive)

**Q.** And the viability decrease (inhibition) [8]?
**A.** 24.3% (inactive)

**Q.** What about the viability decrease (inhibition) [9] of the same molecule?
**A.** 19.2% (inactive)

**Q.** What about the red/green cell ratio (normalised) ([11]; counts scaled to control wells, 1 = unselective) of the same molecule?
**A.** 1.24 (inactive)

**Q.** What about the normalised cell number [11, 19] of the same molecule?
**A.** 1.18

**Q.** What about the normalised cell number [11, 20] of the same molecule?
**A.** 1.47

**Q.** And the fold change ([16]; stronger effect = lower value)?
**A.** 0.925 (inactive) and 0.971 (inactive)

**Q.** What about the fold change [16, 21] of the same molecule?
**A.** 0.648 and 0.466

**Q.** What about the cell count [16, 22] of the same molecule?
**A.** 6760 and 7680

**Q.** And the cell count [16, 23]?
**A.** 7310 and 7920

**Q.** What about the z-score ([18]; MELAS cybrid survival, CellTiter-Glo 48 h, stronger effect = higher value) of the same molecule?
**A.** -0.0398 (inactive)

**Q.** And the z-score ([18]; Rieske KO mouse fibroblast survival, CellTiter-Glo 72 h)?
**A.** -0.269

**Q.** And the remaining NAD [13]?
**A.** 10 nM (inactive)
